From the supplement of paper PMC10127200
Counter-ions that a name gives are not always drawn.

Key:
Experiment in all cases: Euclidean distance of Cell Painting phenotypic profile (signed KS, 77 features) to DMSO centroid (dimensionless distance); 5 or 10 uM (library dependent); higher = stronger phenotypic change vs DMSO (phenoactivity)
Settings in all cases: 48 h
786-O = tested on: 786-O
Outline: (§1)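 Library compounds were applied at 10 or 5 uM, depending on the library, with 0.1% DMSO final, for 48 h to five cancer lines and a healthy fibroblast line. After staining, cells were imaged confocally at 20X across 9 fields per well, and Harmony extracted 77 features, each scored as a signed Kolmogorov-Smirnov statistic against vehicle wells on the same plate. Phenoactivity is the Euclidean distance between each profile and the median vehicle profile, with profiles first plate-position corrected, correlation-weighted and averaged over replicates at the top dose.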

A549 = tested on: A549
Outline: as §1

DU145 = tested on: DU145
Outline: as §1

FB = tested on: FB
Outline: as §1

HEPG2 = tested on: HEPG2
Outline: as §1

OVCAR4 = tested on: OVCAR4
Outline: as §1

COc1cc(Nc2ncc3c(n2)-c2ccc(Cl)cc2C(c2c(F)cccc2OC)=NC3)ccc1C(=O)O [Alisertib (MLN8237)]
Euclidean distance (786-O): 2.85
Euclidean distance (A549): 3.22
Euclidean distance (DU145): 2.99
Euclidean distance (FB): 3.08
Euclidean distance (HEPG2): 2.23
Euclidean distance (OVCAR4): 2.8

O=C(c1ccc(C(=O)N2CCC(N3CCCC3)CC2)c(Nc2ccccc2)c1)N1CCC(N2CCCC2)CC1
Euclidean distance (786-O): 0.8
Euclidean distance (A549): 1.05
Euclidean distance (DU145): 0.703
Euclidean distance (FB): 0.904
Euclidean distance (HEPG2): 0.536
Euclidean distance (OVCAR4): 0.678

COc1ccc(-c2nc3cc(C4=NNC(=O)CC4C)ccc3[nH]2)cc1 (stereo unspecified) [Pimobendan]
Euclidean distance (786-O): 1.43
Euclidean distance (A549): 1.4
Euclidean distance (DU145): 1.01
Euclidean distance (FB): 1.27
Euclidean distance (HEPG2): 1.2
Euclidean distance (OVCAR4): 1.02

c1ccc(CC2=NCCN2)cc1 [Tolazoline HCl]
Euclidean distance (786-O): 0.97
Euclidean distance (A549): 1.05
Euclidean distance (DU145): 0.877
Euclidean distance (FB): 0.718
Euclidean distance (HEPG2): 0.734
Euclidean distance (OVCAR4): 1.42

CC(C)(O/N=C(\C(=O)N[C@@H]1C(=O)N2C(C(=O)[O-])=C(C[n+]3ccccc3)CS[C@H]12)c1csc(N)n1)C(=O)O [Ceftazidime]
Euclidean distance (786-O): 1.39
Euclidean distance (A549): 0.613
Euclidean distance (DU145): 0.815
Euclidean distance (FB): 1.06
Euclidean distance (HEPG2): 0.385
Euclidean distance (OVCAR4): 1.62

N[C@H](C(=O)O)[C@H](O)c1ccc(O)c(O)c1 [Droxidopa]
Euclidean distance (786-O): 0.967
Euclidean distance (A549): 0.876
Euclidean distance (DU145): 0.724
Euclidean distance (FB): 0.744
Euclidean distance (HEPG2): 1.01
Euclidean distance (OVCAR4): 0.873

Cc1cc(O)c(C(=O)N[C@@H](C(=O)N[C@@H]2C(=O)N3C(C(=O)O)=C(CSc4nnnn4C)CS[C@H]23)c2ccc(O)cc2)cn1 [Cefpiramide sodium]
Euclidean distance (786-O): 0.849
Euclidean distance (A549): 1.35
Euclidean distance (DU145): 1.94
Euclidean distance (FB): 1.17
Euclidean distance (HEPG2): 0.51
Euclidean distance (OVCAR4): 0.977

C[C@@H](Oc1ccc2[nH]nc(/C=C/c3cnn(CCO)c3)c2c1)c1c(Cl)cncc1Cl
Euclidean distance (786-O): 3.17
Euclidean distance (A549): 3.59
Euclidean distance (DU145): 3.07
Euclidean distance (FB): 3.2
Euclidean distance (HEPG2): 3.02
Euclidean distance (OVCAR4): 3.82

Cc1ncc([N+](=O)[O-])n1CCOC(=O)c1ccccc1 [Metronidazole Benzoate]
Euclidean distance (786-O): 0.984
Euclidean distance (A549): 1.41
Euclidean distance (DU145): 0.885
Euclidean distance (FB): 1.58
Euclidean distance (HEPG2): 0.486
Euclidean distance (OVCAR4): 0.922

COc1cc2nccc(Oc3ccc(NC(=O)C4(C(=O)Nc5ccc(F)cc5)CC4)cc3)c2cc1OC [Cabozantinib malate (XL184)]
Euclidean distance (786-O): 1.85
Euclidean distance (A549): 2.98
Euclidean distance (DU145): 1.3
Euclidean distance (FB): 2.84
Euclidean distance (HEPG2): 1.89
Euclidean distance (OVCAR4): 2.25

COC(=O)C1=C(C)NC(C)=C(C(=O)OCCN(C)Cc2ccccc2)C1c1cccc([N+](=O)[O-])c1 (stereo unspecified) [Nicardipine HCl]
Euclidean distance (786-O): 1.27
Euclidean distance (A549): 1.28
Euclidean distance (DU145): 0.897
Euclidean distance (FB): 0.903
Euclidean distance (HEPG2): 1.24
Euclidean distance (OVCAR4): 1.31

Nc1cccc2c1C(=O)N(C1CCC(=O)NC1=O)C2=O (stereo unspecified) [Pomalidomide]
Euclidean distance (786-O): 0.929
Euclidean distance (A549): 0.804
Euclidean distance (DU145): 0.704
Euclidean distance (FB): 1.06
Euclidean distance (HEPG2): 0.312
Euclidean distance (OVCAR4): 0.886

COc1cc(N2CCN(C)CC2)ccc1Nc1nccc(-c2cn(C)c3cnccc23)n1
Euclidean distance (786-O): 2.55
Euclidean distance (A549): 1.56
Euclidean distance (DU145): 1.34
Euclidean distance (FB): 2.68
Euclidean distance (HEPG2): 1.53
Euclidean distance (OVCAR4): 2.69

CC(=O)S[C@@H]1CC2=CC(=O)CC[C@]2(C)[C@H]2CC[C@@]3(C)[C@@H](CC[C@@]34CCC(=O)O4)[C@H]12 [Spironolactone]
Euclidean distance (786-O): 0.955
Euclidean distance (A549): 0.839
Euclidean distance (DU145): 1.3
Euclidean distance (FB): 1.04
Euclidean distance (HEPG2): 0.705
Euclidean distance (OVCAR4): 0.776

CC(C)NCC(O)COc1ccc(CC(N)=O)cc1 (stereo unspecified) [Atenolol]
Euclidean distance (786-O): 1.33
Euclidean distance (A549): 0.613
Euclidean distance (DU145): 0.819
Euclidean distance (FB): 0.889
Euclidean distance (HEPG2): 1.22
Euclidean distance (OVCAR4): 0.667

NC(=O)[C@@H]1CCCN1C(=O)[C@H](Cc1c[nH]cn1)NC(=O)[C@@H]1CCC(=O)N1 [Protirelin]
Euclidean distance (786-O): 1.34
Euclidean distance (A549): 0.937
Euclidean distance (DU145): 0.758
Euclidean distance (FB): 1.31
Euclidean distance (HEPG2): 0.44
Euclidean distance (OVCAR4): 0.947

COc1cc2c(cc1OC)[C@@H]1Cc3ccc(OC)c(OC)c3CN1CC2 [Tetrahydropalmatine]
Euclidean distance (786-O): 0.584
Euclidean distance (A549): 0.856
Euclidean distance (DU145): 0.447
Euclidean distance (FB): 0.696
Euclidean distance (HEPG2): 0.585
Euclidean distance (OVCAR4): 0.757

COc1cc(F)c(F)c(Nc2ccc(I)cc2F)c1NS(=O)(=O)C1(C[C@H](O)CO)CC1 [Refametinib (RDEA119. Bay 86-9766)]
Euclidean distance (786-O): 2.91
Euclidean distance (A549): 2.51
Euclidean distance (DU145): 2.83
Euclidean distance (FB): 3.57
Euclidean distance (HEPG2): 1.79
Euclidean distance (OVCAR4): 2.27

O=C1OCCN1/N=C/c1ccc([N+](=O)[O-])o1 [Furazolidone]
Euclidean distance (786-O): 1.14
Euclidean distance (A549): 1.26
Euclidean distance (DU145): 1.02
Euclidean distance (FB): 1.13
Euclidean distance (HEPG2): 0.999
Euclidean distance (OVCAR4): 1.09

O=c1ncn2nc(Sc3ccc(F)cc3F)ccc2c1-c1c(Cl)cccc1Cl
Euclidean distance (786-O): 1.78
Euclidean distance (A549): 0.873
Euclidean distance (DU145): 1.38
Euclidean distance (FB): 1.63
Euclidean distance (HEPG2): 1.25
Euclidean distance (OVCAR4): 1.55

O=C(Nc1ccccc1)OCC(CN1CCCCC1)OC(=O)Nc1ccccc1 (stereo unspecified) [Diperodon HCl]
Euclidean distance (786-O): 1.03
Euclidean distance (A549): 1.43
Euclidean distance (DU145): 1.31
Euclidean distance (FB): 1.59
Euclidean distance (HEPG2): 0.984
Euclidean distance (OVCAR4): 1.64

OCC(CO)N[C@H]1C[C@](O)(CO)[C@@H](O)[C@H](O)[C@H]1O [Voglibose]
Euclidean distance (786-O): 0.92
Euclidean distance (A549): 0.919
Euclidean distance (DU145): 0.846
Euclidean distance (FB): 0.977
Euclidean distance (HEPG2): 1.06
Euclidean distance (OVCAR4): 1.34

Cc1nc(Nc2ncc(C(=O)Nc3c(C)cccc3Cl)s2)cc(N2CCN(CCO)CC2)n1 [Dasatinib Monohydrate]
Euclidean distance (786-O): 3.41
Euclidean distance (A549): 3.76
Euclidean distance (DU145): 6.08
Euclidean distance (FB): 3.53
Euclidean distance (HEPG2): 2.09
Euclidean distance (OVCAR4): 4.26

c1ccc2c(CC3=NCCN3)cccc2c1 [Naphazoline HCl]
Euclidean distance (786-O): 1.23
Euclidean distance (A549): 0.672
Euclidean distance (DU145): 1.11
Euclidean distance (FB): 0.693
Euclidean distance (HEPG2): 0.599
Euclidean distance (OVCAR4): 0.531

CCOC(=O)N1c2ccc(C(F)(F)F)cc2[C@@H](N(Cc2cc(C(F)(F)F)cc(C(F)(F)F)c2)C(=O)OC)C[C@H]1CC [Torcetrapib]
Euclidean distance (786-O): 1.3
Euclidean distance (A549): 0.836
Euclidean distance (DU145): 1.01
Euclidean distance (FB): 0.99
Euclidean distance (HEPG2): 0.467
Euclidean distance (OVCAR4): 1.29

Clc1ccccc1C(c1ccccc1)(c1ccccc1)n1ccnc1 [Clotrimazole]
Euclidean distance (786-O): 2.01
Euclidean distance (A549): 1.31
Euclidean distance (DU145): 1.38
Euclidean distance (FB): 1.42
Euclidean distance (HEPG2): 1.76
Euclidean distance (OVCAR4): 1.64
